According to PubChem BioAssay (NCATS):
Results filed as inconclusive are left out. Calls of active or inactive are those of the source. Calls follow the shape of the dose curve; as a rule, active = well fitted inhibition curve with a large enough effect; inconclusive = small, poorly fitted or top-dose-only effect; inactive = flat fitted curve, though single readings scatter.

Experiments:
[1] = qHTS profiling for inhibitors of Plasmodium falciparum proliferation (AID 504749);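 also: 0% = DMSO vehicle and full inhibition = artemisinin control; nearly all actives have a fitted effect of over 60% in size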; conditions: P. falciparum in erythrocytes, SYBR Green DNA, 72 h
Outline: (§1)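 P. falciparum-infected erythrocytes (0.3% parasitemia, 2.5% hematocrit final) were exposed to compounds for 72 h at 37 C in 5% CO2, then lysed with SYBR Green buffer overnight at room temperature; parasite DNA fluorescence was normalized to artemisinin and DMSO controls.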

3D7 = assay: as above; conditions: P. falciparum in erythrocytes, SYBR Green DNA, 72 h; series mostly up to 28.7 µM
Outline: as §1

7G8 = assay: as above; conditions: P. falciparum in erythrocytes, SYBR Green DNA, 72 h; series mostly up to 28.7 µM
Outline: as §1

AA1029 = assay: as above; conditions: P. falciparum in erythrocytes, SYBR Green DNA, 72 h; series mostly up to 28.7 µM
Outline: as §1

AS120 = assay: as above; conditions: P. falciparum in erythrocytes, SYBR Green DNA, 72 h; series mostly up to 28.7 µM
Outline: as §1

ATS189 = assay: as above; conditions: P. falciparum in erythrocytes, SYBR Green DNA, 72 h; series mostly up to 28.7 µM
Outline: as §1

ATS95 = assay: as above; conditions: P. falciparum in erythrocytes, SYBR Green DNA, 72 h; series mostly up to 28.7 µM
Outline: as §1

C2A = assay: as above; conditions: P. falciparum in erythrocytes, SYBR Green DNA, 72 h; series mostly up to 28.7 µM
Outline: as §1

CP185 = assay: as above; conditions: P. falciparum in erythrocytes, SYBR Green DNA, 72 h; series mostly up to 28.7 µM
Outline: as §1

[2] = at 28.7 µM (top of the series), parasite line A
[3] = at 28.7 µM (top of the series), parasite line B
[4] = at 12.8 µM (top of the series), parasite line A
[5] = at 12.8 µM (top of the series), parasite line B

Clc1ccc2c(c1)C(c1ccccc1)=NCc1nncn1-2
inactive: activity, negative = inhibition [1, 2] -1.68% | activity, negative = inhibition [1, 3] 10.3% | Potency (3D7) | Potency (7G8) | Potency (AA1029) | Potency (AS120) | Potency (ATS189) | Potency (ATS95) | Potency (C2A) | Potency (CP185)

CCCC(C)(COC(N)=O)COC(N)=O
inactive: activity, negative = inhibition [1, 2] 5.3% | activity, negative = inhibition [1, 3] 9.68% | Potency (3D7) | Potency (7G8) | Potency (AA1029) | Potency (AS120) | Potency (ATS189) | Potency (ATS95) | Potency (C2A) | Potency (CP185)

Oc1ccc(Cl)cc1
inactive: activity, negative = inhibition [1, 2] 0.659% | activity, negative = inhibition [1, 3] -12.9% | Potency (3D7) | Potency (7G8) | Potency (AA1029) | Potency (AS120) | Potency (ATS189) | Potency (ATS95) | Potency (C2A) | Potency (CP185)

O=C1Nc2ccc(Cl)cc2C(c2ccccc2)=NC1O (stereo not given)
inactive: activity, negative = inhibition [1, 2] -1.71% | activity, negative = inhibition [1, 3] 3.16% | Potency (3D7) | Potency (7G8) | Potency (AA1029) | Potency (AS120) | Potency (ATS189) | Potency (ATS95) | Potency (C2A) | Potency (CP185)

CN1CCC(O)(c2ccc(F)cc2)C(C(=O)c2ccc(F)cc2)C1 (stereo not given)
inactive: activity, negative = inhibition [1, 2] -7.61% | activity, negative = inhibition [1, 3] -4.09% | Potency (3D7) | Potency (7G8) | Potency (AA1029) | Potency (AS120) | Potency (ATS189) | Potency (ATS95) | Potency (C2A) | Potency (CP185)

Nc1ccccc1C(=O)O
inactive: activity, negative = inhibition [1, 2] 15.6% | activity, negative = inhibition [1, 3] 4.96% | Potency (3D7) | Potency (7G8) | Potency (AA1029) | Potency (AS120) | Potency (ATS189) | Potency (ATS95) | Potency (C2A) | Potency (CP185)

CCC1(c2ccccc2)C(=O)N(COC)C(=O)N(COC)C1=O
inactive: activity, negative = inhibition [1, 2] 4.41% | activity, negative = inhibition [1, 3] 7.29% | Potency (3D7) | Potency (7G8) | Potency (AA1029) | Potency (AS120) | Potency (ATS189) | Potency (ATS95) | Potency (C2A) | Potency (CP185)

CC(C)=CC1C(C(=O)OCN2C(=O)C3=C(CCCC3)C2=O)C1(C)C (stereo not given)
inactive: activity, negative = inhibition [1, 2] 4.58% | activity, negative = inhibition [1, 3] 1.1% | Potency (3D7) | Potency (7G8) | Potency (AA1029) | Potency (AS120) | Potency (ATS189) | Potency (ATS95) | Potency (C2A) | Potency (CP185)

Cc1ncsc1CCCl
inactive: activity, negative = inhibition [1, 2] 12% | activity, negative = inhibition [1, 3] 0.0082% | Potency (3D7) | Potency (7G8) | Potency (AA1029) | Potency (AS120) | Potency (ATS189) | Potency (ATS95) | Potency (C2A) | Potency (CP185)

CNC(C)(C)Cc1ccccc1
inactive: activity, negative = inhibition [1, 4] 5.96% | activity, negative = inhibition [1, 5] 5.61% | Potency (3D7) | Potency (7G8) | Potency (AA1029) | Potency (AS120) | Potency (ATS189) | Potency (ATS95) | Potency (C2A) | Potency (CP185)

C[C@]12CC[C@@H]3c4ccc(OC(=O)N(CCCl)CCCl)cc4CC[C@H]3[C@@H]1CC[C@@H]2O
inactive: activity, negative = inhibition [1, 2] 15.2% | activity, negative = inhibition [1, 3] 2.03% | Potency (3D7) | Potency (7G8) | Potency (AA1029) | Potency (AS120) | Potency (ATS189) | Potency (ATS95) | Potency (C2A) | Potency (CP185)

CCCCCCC(=O)CCCCCC/C=C/C[C@@H](O)[C@H](O)[C@@](N)(CO)C(=O)O
inactive: activity, negative = inhibition [1, 2] 16.1% | activity, negative = inhibition [1, 3] 7.92% | Potency (3D7) | Potency (7G8) | Potency (AA1029) | Potency (AS120) | Potency (ATS189) | Potency (ATS95) | Potency (C2A) | Potency (CP185)

O=c1oc2ccccc2c(O)c1Cc1c(O)c2ccccc2oc1=O
inactive: activity, negative = inhibition [1, 4] 7.78% | activity, negative = inhibition [1, 5] 2.51% | Potency (3D7) | Potency (7G8) | Potency (AA1029) | Potency (AS120) | Potency (ATS189) | Potency (ATS95) | Potency (C2A) | Potency (CP185)

C[C@]12CCC(=O)C=C1CC[C@@H]1[C@@H]2CC[C@]2(C)C(=O)CC[C@@H]12
inactive: activity, negative = inhibition [1, 2] -9.45% | activity, negative = inhibition [1, 3] 3.53% | Potency (3D7) | Potency (7G8) | Potency (AA1029) | Potency (AS120) | Potency (ATS189) | Potency (ATS95) | Potency (C2A) | Potency (CP185)

Nc1nc(N)nc(NC2CC2)n1
inactive: activity, negative = inhibition [1, 2] -13.5% | activity, negative = inhibition [1, 3] 1.17% | Potency (3D7) | Potency (7G8) | Potency (AA1029) | Potency (AS120) | Potency (ATS189) | Potency (ATS95) | Potency (C2A) | Potency (CP185)

CCOC(=O)CC(SP(=S)(OC)OC)C(=O)OCC (stereo not given)
inactive: activity, negative = inhibition [1, 2] 10.2% | activity, negative = inhibition [1, 3] -3.96% | Potency (3D7) | Potency (7G8) | Potency (AA1029) | Potency (AS120) | Potency (ATS189) | Potency (ATS95) | Potency (C2A) | Potency (CP185)
